Results as given in PubChem BioAssay (NCATS).
Inconclusive results are not listed. A number with no mark means an inactive call. Activity calls are given as the source filed them. Unless noted, the call rests on the fitted dose curve.

test system: not listed separately; assay: qHTS for Inhibitors of the Functional Ribonucleoprotein Complex (vRNP) of Lymphocytic Choriomeningitis Arenaviruses (LCMV): Viability assay - alamar blue signal for LCMV Primary Screen (AID 1347085; calls by dose curve; tested in HEK293 reporter line; further: nearly all actives have a fitted effect of over 80% in size); settings: alamar blue viability counter-screen, LCMV vRNP screen cells; series mostly up to 57.5 µM; activity change, negative = lower viability: at the top concentration
On the % scale 0 is the no-effect control and ±100 the full control effect.

First: CN(C)[C@@H]1C(=O)C(C(N)=O)=C(O)[C@@]2(O)C(=O)C3=C(O)c4c(O)cccc4C[C@H]3C[C@@H]12
Second: CC1CC(OC(=O)c2ccccc2O)CC(C)(C)C1 (stereo not given)
The “activity change, negative = lower viability” value of the first is higher: 7.71% for the first, 6.98% for the second.

Going from CN(C)CCN1CCN(c2cccc(Cl)c2)C1=O to COC(=O)c1ccccc1C(=O)c1ccc(OCCN2CCCCC2)cc1, the “activity change, negative = lower viability” value rises from 2.95% to 4.16%.

Going from O=C(O)[C@@H](O)[C@H](O)[C@H](O)[C@@H](O)C(=O)O to Nc1c(I)cc(I)c(C(=O)N(CCC(=O)O)c2ccccc2)c1I, the “activity change, negative = lower viability” value falls from 15.3% to -28.5%.

Going from C/C=C1\[C@H]2C=C(C)C[C@]1(N)c1ccc(=O)[nH]c1C2 to Cc1ccc(C(C)C)cc2c(C)ccc1-2, the “activity change, negative = lower viability” value falls from 9.96% to 5.45%.

First: Cc1cn([C@@H]2O[C@H](CO)[C@@H](O)[C@H]2F)c(=O)[nH]c1=O
Second: CCOC(=O)c1ccccc1O
The “activity change, negative = lower viability” value of the first is higher: 6.15% for the first, -15.1% for the second.

Going from COP(=O)(OC)OC(c1ccc(Cl)cc1)P(=O)(OC)OC (stereo not given) to O=C(CCN1CCC(c2ccccc2)C1)c1ccc2c(c1)OCCO2 (stereo not given), the “activity change, negative = lower viability” value rises from -6.56% to 12.1%.

In the case of CC(C)CCCC(C)NCCC(C)C (stereo not given), the “activity change, negative = lower viability” value is reported as 12.1%.

With CCCOC(=O)c1ccccc1 the Potency was “inactive”.
In the case of Cc1ccc(Nc2nccc(N(C)c3ccc4c(C)n(C)nc4c3)n2)cc1S(N)(=O)=O, the Potency is reported as “inactive”.
With COc1ccc(C2CNC(=O)C2)cc1OC1CCCC1 (stereo not given) the Potency was “inactive”.

For Cc1cc2nc3c(=O)[nH]c(=O)nc-3n(C[C@H](O)[C@H](O)[C@H](O)CO)c2cc1C, the “activity change, negative = lower viability” value was -13.1% [at 24.7 µM].

target: Nucleoprotein (Lymphocytic choriomeningitis virus (strain Armstrong)) (UniProt P09992); assay: qHTS for Inhibitors of the Functional Ribonucleoprotein Complex (vRNP) of Lymphocytic Choriomeningitis Arenaviruses (LCMV): LCMV Primary Screen - GLuc reporter signal (AID 1347086); settings: LCMV minigenome vRNP cell assay, Gaussia luciferase reporter; series mostly up to 57.5 µM; activity change, negative = inhibition: at the top concentration; further: nearly all actives have a fitted effect of over 70% in size
Sequence (P09992 whole entry, looked up): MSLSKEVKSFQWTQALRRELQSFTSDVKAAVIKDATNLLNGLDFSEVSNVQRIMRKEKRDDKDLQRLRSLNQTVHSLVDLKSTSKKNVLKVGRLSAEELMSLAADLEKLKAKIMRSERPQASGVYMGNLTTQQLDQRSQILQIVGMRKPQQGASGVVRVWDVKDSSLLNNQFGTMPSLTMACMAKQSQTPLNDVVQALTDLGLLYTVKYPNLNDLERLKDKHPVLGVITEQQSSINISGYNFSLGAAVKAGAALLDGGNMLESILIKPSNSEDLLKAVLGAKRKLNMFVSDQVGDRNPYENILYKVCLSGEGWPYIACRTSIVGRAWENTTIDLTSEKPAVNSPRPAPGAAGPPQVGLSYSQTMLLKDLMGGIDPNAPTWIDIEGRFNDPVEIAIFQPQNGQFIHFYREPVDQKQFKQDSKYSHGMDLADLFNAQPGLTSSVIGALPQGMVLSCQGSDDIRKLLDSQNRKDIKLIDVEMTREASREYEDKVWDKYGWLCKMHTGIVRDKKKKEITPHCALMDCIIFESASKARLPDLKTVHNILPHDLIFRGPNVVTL

Going from Nc1ccc(C(=O)O)cc1 to Nc1ccc(C(=O)OCC(O)CO)cc1 (stereo not given), the “activity change, negative = inhibition” value falls from 1.9% to -2.96%.

Going from O=C1c2c(O)cccc2Cc2cccc(O)c21 to CN(C)[C@@H]1C(=O)C(C(N)=O)=C(O)[C@@]2(O)C(=O)C3=C(O)c4c(O)cccc4C[C@H]3C[C@@H]12, the “activity change, negative = inhibition” value falls from 7.15% to -4.47%.

First: CC(C)[N+](C)(C)CC(O)COc1cccc2ccccc12 (stereo not given)
Second: Cc1ccccc1OCC(O)CO (stereo not given)
The “activity change, negative = inhibition” value of the first is lower: -2.54% for the first, 2.05% for the second.

First: COc1ccnc(CS(=O)c2nc3ccc(OC(F)F)cc3[nH]2)c1OC (stereo not given)
Second: Cc1ccc(Nc2nccc(N(C)c3ccc4c(C)n(C)nc4c3)n2)cc1S(N)(=O)=O
The “activity change, negative = inhibition” value of the first is lower: 2.27% for the first, 14.8% for the second.

Going from CC(=O)N(CC(O)CO)c1c(I)c(C(=O)NCC(O)CO)c(I)c(C(=O)NCC(O)CO)c1I (stereo not given) to Nc1c(I)cc(I)c(C(=O)N(CCC(=O)O)c2ccccc2)c1I, the “activity change, negative = inhibition” value rises from 3.61% to 22.8%.

First: Cc1ccc(S(=O)(=O)NC(=O)NC2CCCCC2)cc1
Second: CC(=O)c1ccc(OCC(=O)N2CCCCC2)cc1
The “activity change, negative = inhibition” value of the first is lower: 11.9% for the first, 18.3% for the second.

First: Cc1ccc(C(=O)C(=O)O)cc1C
Second: Nc1ccc(C(=O)O)c(O)c1
The “activity change, negative = inhibition” value of the first is higher: -0.541% for the first, -11.3% for the second.

Going from COCCc1ccccn1 to CCOC(=O)c1ccccc1O, the “activity change, negative = inhibition” value falls from 19.1% to 12.8%.

First: CCOC(=O)C1=C[C@@H](OC(CC)CC)[C@H](NC(C)=O)[C@@H](N)C1
Second: COC(=O)C1=C(C)NC(C)=C(C(=O)OCC(C)=O)C1c1ccccc1[N+](=O)[O-] (stereo not given)
The “activity change, negative = inhibition” value of the first is lower: 10.9% for the first, 35.9% for the second.

First: O=C(O)Cc1cn(-c2ccccc2)nc1-c1ccc(Cl)cc1
Second: COC(=O)c1ccccc1C(=O)c1ccc(OCCN2CCCCC2)cc1
The “activity change, negative = inhibition” value of the first is higher: 6.29% for the first, 5.46% for the second.

First: CC(CCc1ccc2c(c1)OCO2)NN (stereo not given)
Second: O=C(CCN1CCC(c2ccccc2)C1)c1ccc2c(c1)OCCO2 (stereo not given)
The “activity change, negative = inhibition” value of the first is higher: 7.68% for the first, 6.33% for the second.

Going from O=C(O)[C@H](O)c1ccccc1 to CC1CC(OC(=O)c2ccccc2O)CC(C)(C)C1 (stereo not given), the “activity change, negative = inhibition” value rises from 0.465% to 16.1%.

Going from CCOCCn1c(C2CCN(CCc3ccc(C(C)(C)C(=O)O)cc3)CC2)nc2ccccc21 to CN(C)CCN1CCN(c2cccc(Cl)c2)C1=O, the “activity change, negative = inhibition” value rises from -4.48% to -0.09%.

First: O=C(O)[C@@H](O)[C@H](O)[C@H](O)[C@@H](O)C(=O)O
Second: COP(=O)(OC)OC(c1ccc(Cl)cc1)P(=O)(OC)OC (stereo not given)
The “activity change, negative = inhibition” value of the first is higher: 15.7% for the first, -5.13% for the second.

First: C/C=C1\[C@H]2C=C(C)C[C@]1(N)c1ccc(=O)[nH]c1C2
Second: Cc1ccc(C(C)C)cc2c(C)ccc1-2
The “activity change, negative = inhibition” value of the first is higher: 13.6% for the first, 10.8% for the second.

First: Cc1cn([C@@H]2O[C@H](CO)[C@@H](O)[C@H]2F)c(=O)[nH]c1=O
Second: CC(C)CCCC(C)NCCC(C)C (stereo not given)
The “activity change, negative = inhibition” value of the first is higher: 94% for the first, 8.86% for the second.

With CC(=O)c1ccc(S(=O)(=O)NC(=O)NC2CCCCC2)cc1 the Potency was “inactive”.
With CCN(CC)CCNC(=O)c1cc(S(C)(=O)=O)ccc1OC the Potency was “inactive”.
For CCCOC(=O)c1ccccc1, the Potency was “inactive”.
With COc1ccc(C2CNC(=O)C2)cc1OC1CCCC1 (stereo not given) the Potency was “inactive”.

Going from CCCC(=O)O[C@]1(C(=O)COC(=O)CC)CC[C@H]2[C@@H]3CCC4=CC(=O)CC[C@]4(C)[C@H]3[C@@H](O)C[C@@]21C to Cc1cc2nc3c(=O)[nH]c(=O)nc-3n(C[C@H](O)[C@H](O)[C@H](O)CO)c2cc1C, the “activity change, negative = inhibition” value rises from -97.7% [at 24.7 µM] to 2.84% [at 24.7 µM].
